In PubChem BioAssay AID1347426 (Functional Genomics Laboratory (NCATS/FGL), 2020):
Screen size: about 31,000 sequences; about 1,400 (4.5%) were called active. Many of the other results were omitted from the sample, so actives are more common in it than they were. A number with no mark means an inactive call.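 Rule for the calls: active = median seed-adjusted z-score above 1 or below -1; inactive = the rest.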

Test: Novel Modifiers of Survival Motor Neuron (SMN) Protein: Gene Identification via Genome-wide siRNA Screen;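 note: luminescence tracks full-length SMN protein made from the SMN2 reporter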
Settings: HEK293T SMN2-luciferase reporter, siRNA knockdown, 72 h; actives lie on both sides
Summary of the method: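 siRNA screen, 10418 genes ×3 siRNAs; 1 pmol/well, lipid reverse transfection into HEK293T SMN2-luc reporter line. 72 h, 37 °C, 5% CO2; ONE-Glo readout. Data: neg-ctrl normalized, log10, MAD; hit = MAD >1.0 or < -1.0.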

| Sequence | median seed-adjusted z-score |
| --- | --- |
| CACUACUAAAAACCUAAAATT against EFHD2 | 0.874 |
| CCAUAACGGUGGAUGAGUATT against MPPED2 | 0.418 |
| GCACUCUGAAGAUCGAAUATT against HNRNPL | 1.04 (active) |
| GAACUGUCGGCGGAACAUUTT against MFAP3L | 1.03 (active) |
| GCAUGAACCAGUUAUCACATT against SCYL2 | -0.0652 |
| AAGUUCCUAUCGGUCGUAUTT against HBZ | -0.0054 |
| GCAUGUAAUGAGUAUCACATT against MRS2 | 1.38 (active) |
| UGAGGACACUUCUUGGAGATT against FOXE3 | -0.451 |
| AGUUGGGAUUAAUACUUCATT against CCL7 | 0.23 |
| CGAGACGUAUUAUAUCUUUTT against COL4A3BP | 0.0391 |
| GUUACUUCCGAAUCCAUGATT against ZNF627 | 0.204 |
| CCACGUUCACCAAGAUCUUTT against RBM38 | 0.0358 |
| GAACUGACAUGGGAAGAUUTT against DUOX1 | -1.09 (active) |
| GGACCUGCAUAUGAAAGUATT against PCDH8 | -1.03 (active) |
| CCUCGACAGUGAAUGCAAATT against ABCF3 | 0.0759 |
| GGACAAUCUUAUUCCUAUUTT against CFHR4 | -0.0972 |
| GCUAGUCUUCUGGAAGUUATT against SRPRB | 0.000693 |
| GAAAAGGGAUAACUACGAATT against HIVEP3 | 0.516 |
| CAAUGUGGUGUAUAAUACATT against VNN2 | -0.583 |
| GAGCGAAGGUCAUAAUACATT against MORC4 | 0.13 |
| GCAAGCAGGUUAUCAACGATT against FLII | -0.353 |
| UCGAGGAAAUGAUCCGGGATT against GALE | -0.153 |

| Sequence | median seed-adjusted z-score |
| --- | --- |
| GGCCGUGGAUCAUCACUAUTT against FLJ16165 | -0.404 |
| UGCGCAACCUUAAGAACAATT against PRAF2 | -0.326 |
| AGGCCGCUGUGGACAUCAATT against CASKIN1 | 0.555 |
| CUUCCACCCGAGUACCUUUTT against HDAC10 | -0.165 |
| CGGUGCUGUUCGUCGUCUATT against GJD3 | -0.251 |
| CCAGUGCUCCCGAAACUGATT against KRTAP5-5 | -1.07 (active) |
| GAAUAAGUGACUAUCCAAATT against SENP2 | 0 |
| CAAUAGGAUUGGUCACCAATT against PNPT1 | 0.0729 |
| GGAUCAAGGCUAUGUGGAUTT against CYB5R1 | 0 |
| GGGCAACUCUUCAUCUACATT against SLC5A10 | 0.669 |
| CAACGAUGCUAGAAGAAUUTT against PCOLCE2 | -1.15 (active) |
| GACUUGGAGUUUCAGGCAATT against XPC | -0.564 |
| CAACCCUACCAAUGCUACUTT against PTP4A2 | -1.45 (active) |
| CCCUCAAUCCAGCACAAAATT against LILRA4 | 0.109 |
| CCAUCCCAAAUUUACAACATT against SARS2 | 0.524 |
| CCCAGUUCCUAGACUGUAUTT against MTMR8 | -0.416 |
| GCAAAGUGCCGAAACAAGATT against ATF3 | -0.000485 |
| UCAGCUGUAUCGACCAGAATT against MYL7 | -1.21 (active) |
| GAUAGAUCGUUUUAAGAGATT against MST4 | 0.343 |
| GAAGCGCAGUCACCUGAAATT against PROC | -0.228 |
| CUAUUAACAUGGUGACAGATT against EIF4A1 | -1.05 (active) |
| CCUUCUUCUGGAUACCGAUTT against ABCA9 | -0.139 |

| Sequence | median seed-adjusted z-score |
| --- | --- |
| UCCCGUUCCGUACGACUUATT against DHRS7C | -0.398 |
| GUACAGACCUGAGAAUUCUTT against CTSL2 | -1.04 (active) |
| GCGGCAAUCUUGGGAGUAATT against TMPRSS11B | -0.545 |
| CAGUGCUGUUAGAAUAAAATT against ZNHIT1 | -0.497 |
| GGCUUCUUCUAUUCAAUUUTT against BCL6B | 0 |
| GGAACUUACUACAACUCCATT against TMPRSS6 | 1.29 (active) |
| GGCAUAUGGUUAUCGAGGATT against EML4 | 0.958 |
| GGAAGAAAUUAGCUAAAAATT against MKI67IP | 0.426 |
| GCAGAUAUCUGAUAGCCCUTT against PPA2 | -0.497 |
| CCUCAUAAGUGUAAGAUAUTT against ZNF799 | -1.02 (active) |
| CGAUGUCUAGAGAACAGCATT against LAMB1 | 1.07 (active) |
| GCCCAGAGACUAUUCAGUATT against SF3A3 | -2.1 (active) |
| CCUCGUCGAUCGUGCAUCUTT against ADRA2C | 0 |
| ACUGGGCUCUCUUUACCUATT against DBNL | 0.398 |
| CAUACACUCUACUCCUGCUTT against CDH26 | 0 |
| GCCUUCACGUCUGAACAUATT against GAD2 | 0.0588 |
| GCAUAUGACUUGUAUUCCUTT against TFB2M | 0.206 |
| GGAUUAUAGUGUCACCUAUTT against CPD | -0.198 |
| CCAAGAUGAGUAUAAAACATT against HRC | 1.06 (active) |
| CUACCAUGGUGUACCAACATT against QRICH1 | -1.04 (active) |
| CAAUGAAGAUAUGUUUAGATT against WBP5 | 0.452 |
| GCUCCAAAUGGAGAGUGUATT against PRKCDBP | 0.244 |

| Sequence | median seed-adjusted z-score |
| --- | --- |
| GGCCGUUUGUCAUUCCCUUTT against CBFA2T3 | -0.135 |
| GAAACAACUUGAUUUCGAATT against PCDHB8 | 1.15 (active) |
| CUAUCUCACCAAGAUCUAUTT against PODN | 0.589 |
| AGAUCAAGGUGUACGAGAUTT against KIF26A | -0.428 |
| UCUUCUAAAUACUUCCUAATT against GJC3 | -0.137 |
| UGGAGAGACUUAUCCAAGATT against CKMT1B | -0.929 |
| CGCACGGACUGUACCAUUUTT against ETV2 | 0 |
| CCUUGAUCAUCGACAUUCUTT against GIT1 | -0.307 |
| GCCUCACGUUUGUCAGUAUTT against WNK3 | -0.466 |
| UGAGUUGCCCUGAUUUGAATT against AIF1 | -0.0293 |
| CCUUCAAGCUGCAGACUAATT against THBS4 | -0.28 |
| GCCUGCAAGUGUCCCAAAATT against NTN1 | -0.0419 |
| GAUCAGGAGUCCUUCAAUATT against RAB1A | 0.395 |
| ACUUCAUGAUGGAUAUCCATT against KCNN4 | 0.00864 |
| CUAAAGAGGUCAACAUUGATT against RGS16 | 0 |
| CAUGAUCUCCGGCUACCUATT against SLCO2B1 | 0.289 |
| GACUUUGACAAAGCGAUUATT against SPTAN1 | -0.233 |
| CAGUUUGCUCUAUCAGUAATT against PSTPIP2 | 0.0136 |
| CCCUGGUAGUUCCACACCATT against CRHBP | -0.0443 |
| GCCUUCUCCCUAUUUGAUATT against CALM1 | 0.355 |
| CUAAGAAUCUGCUUAGUAATT against CLDN5 | 0 |
| CACCAGGUCUGGAUAUUGATT against SF3A1 | -1.09 (active) |

| Sequence | median seed-adjusted z-score |
| --- | --- |
| UGAGGAUAGUGGGUCUGUATT against MEIS3 | 0.207 |
| GAGUGAUAUGAAACGGAAATT against NVL | 0.701 |
| AGUUCCCUUUGUAACCAUATT against ZNF669 | 0.175 |
| CGCUCUACCUGAUCUGCUATT against SLC43A2 | -0.202 |
| GAGUGAUCAGAGACCGAAATT against IARS | -0.198 |
| CAGCUUAAUUUUUACGCAATT against IPMK | -0.00138 |
| GGAUCAAGACGUGAACGAUTT against CPSF6 | -2.38 (active) |
| GCACCAACCUGACCUGUCATT against CD33 | -0.355 |
| GGAUAGUGAUGAUGUCUAUTT against GPR98 | -0.509 |
| GCUACGGCGUGGACAAGAATT against RELB | 1.16 (active) |
| CUCUUAUAGUUGAUCGUGATT against ATAD2B | 0.0192 |
| GGACAUUCUAGAGAAAGAATT against SUPT5H | -4.02 (active) |
| CAAAAGUGUAUAUAAACUUTT against NDUFS6 | -0.0128 |
| GAUGCGAUUUGAUGAGAUATT against EPS15L1 | -0.0511 |
| AGAGCAUCCUAAACGACCATT against SMUG1 | -1.38 (active) |
| GCCUGUGACUCAUACUGGATT against ELF5 | -0.45 |
| AUCCUUAUUUGACACGAAATT against HOXC8 | -0.0285 |
| GCCUAGAAUUUGUAUCCCATT against ATXN2 | 0 |
| GGACUCUCAUGAGUGCUGATT against ACP2 | -0.00569 |
| ACAGCGACCUUGCAAAGAATT against ZNF496 | -0.971 |
| GCCCUUACAGGGUAUCAAATT against DDX46 | -1.24 (active) |
